Calls of active or inactive are those of the source.
Legend:
[1] = E. coli DRC41 culture turbidity changes, primary screen, E. coli filamentation inducer project, strain DRC41, OD650, 48 h (AID 1152);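 also: E. coli MC1000 strain DRC41 lacking acrAB efflux pump and sulA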; conditions: E. coli DRC41 (acrAB sulA), higher = more signal, called active from +8 up or from −8 down
[2] = small-molecule binders of probe aLefty1, primary screen, biochemical, small-molecule microarray, 635/667 nm fluorescence (AID 1153); conditions: higher = more signal;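 also: score merges spot fluorescence with signal-to-noise ratio from the scanned slide images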
[3] = PSAC antagonists in infected red cells, primary screen, cell-based, P. falciparum Indochina, OD700, 1 h (AID 1154); conditions: P. falciparum Indochina infected RBC osmotic lysis, higher = more signal, called active from +8 up or from −8 down
[4] = PSAC antagonists in infected red cells, primary screen, cell-based, P. falciparum Indochina, OD700, 2 h (AID 1155);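 also: lysis reports solute entry through the parasite surface anion channel PSAC; channel blockers reduce lysis of infected cells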; conditions: P. falciparum Indochina infected erythrocytes, osmotic lysis OD700; higher = more signal, called active from +8 up or from −8 down
[5] = osmotic lysis modulators in infected erythrocytes, primary screen, PSAC antagonist project, cell-based, P. falciparum Indochina, OD700, 3 h (AID 1156); conditions: higher = more signal, called active from +8 up or from −8 down
[6] = PSAC antagonists in infected red cells, primary screen, cell-based, P. falciparum Indochina, OD700, 18 h (AID 1157); conditions: P. falciparum Indochina infected erythrocytes, osmotic lysis OD700, 18 h; higher = more signal, called active from +8 up or from −8 down
[7] = modulators of S6 phosphorylation in cells, primary screen, cell-based, A549, cytoblot, luminescence, serum-stimulated (AID 1158); conditions: A549 phospho-S6 cytoblot, 5 h, higher = more signal;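 also: serum-stimulated A549 lung adenocarcinoma cells; signal is phosphorylated S6 detected by cytoblot immunostaining with HRP secondary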
[8] = target: NADPH oxidase 2 (Homo sapiens) (UniProt P04839); test: NOX2-dependent H2O2 signal modulators, primary screen, NOX inhibitor project, cell-based, HEK293-NOX2, PMA-stimulated, Amplex Red fluorescence (AID 1159); conditions: 45 min, higher = more signal, called active from +8 up or from −8 down; also: test concentration not given here
[9] = target: NADPH oxidase 4 (Homo sapiens) (UniProt Q9NPH5); test: NOX4-dependent H2O2 signal modulators, primary screen, NOX inhibitor project, cell-based, HEK293-NOX4, tetracycline-induced, Amplex Red fluorescence (AID 1160); conditions: 45 min, higher = more signal, called active from +8 up or from −8 down
[10] = target: NADPH oxidase 5 (Homo sapiens) (UniProt Q96PH1); test: NOX5-dependent H2O2 signal modulators, primary screen, NOX inhibitor project, cell-based, HEK293-NOX5, Amplex Red fluorescence (AID 1161); conditions: HEK293-NOX5, ionomycin, 45 min, higher = more signal
[11] = A549 cell viability effects, profiling panel, calcein-AM fluorescence, 48 h, basal (AID 1162); conditions: higher = more signal; also: test concentration not given here
[12] = adipocyte viability effects, profiling panel, cell-based, 3T3-L1 adipocytes, calcein-AM fluorescence, 48 h, basal (AID 1163); conditions: 3T3-L1 adipocytes viability, higher = more signal; also: test concentration not given here
[13] = HepG2 cell viability effects, profiling panel, calcein-AM fluorescence, 48 h, basal (AID 1164); conditions: higher = more signal; also: test concentration not given here
[14] = MM1S cell viability effects, profiling panel, calcein-AM fluorescence, 48 h, basal (AID 1165); conditions: higher = more signal;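 also: viability of MM1S multiple myeloma cells under basal unstimulated conditions; test concentration not given here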
[15] = basal RPMI8226 viability, no added stimulus, profiling panel, cell-based, calcein-AM fluorescence, 48 h, PK04 Diversity Set (AID 1166); conditions: RPMI8226 myeloma viability, higher = more signal;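 also: cells grown under basal conditions without added stimulus; test concentration not given here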
[16] = basal HepG2 mitochondrial membrane potential changes, profiling panel, cell-based, JC-1 fluorescence, 24 h, 100 nL compound (AID 1167); conditions: higher = more signal; also: test concentration not given here
[17] = basal 3T3-L1 adipocyte mitochondrial potential changes, profiling panel, cell-based, JC-1 fluorescence, 3T3-L1 adipocytes, 24 h, 100 nL compound (AID 1168); conditions: JC-1 mitochondrial fluorescence, higher = more signal, called active from +8 up or from −8 down; also: test concentration not given here
[18] = basal RPMI8226 mitochondrial membrane potential changes, profiling panel, cell-based, JC-1 fluorescence, 24 h, 100 nL compound (AID 1169); conditions: RPMI8226 myeloma, JC-1 mitochondrial potential fluorescence, higher = more signal; also: test concentration not given here
[19] = basal MM1S mitochondrial membrane potential changes, profiling panel, cell-based, JC-1 fluorescence, 24 h, 100 nL compound (AID 1170); conditions: higher = more signal; also: test concentration not given here
[20] = A549 lung cancer cell viability effects, profiling panel, resazurin fluorescence, 24 h, PK04 Diversity Set (AID 1171); conditions: higher = more signal, called active from +8 up or from −8 down; also: test concentration not given here

NADPH oxidase 2 (Homo sapiens), sequence (P04839 whole entry, looked up): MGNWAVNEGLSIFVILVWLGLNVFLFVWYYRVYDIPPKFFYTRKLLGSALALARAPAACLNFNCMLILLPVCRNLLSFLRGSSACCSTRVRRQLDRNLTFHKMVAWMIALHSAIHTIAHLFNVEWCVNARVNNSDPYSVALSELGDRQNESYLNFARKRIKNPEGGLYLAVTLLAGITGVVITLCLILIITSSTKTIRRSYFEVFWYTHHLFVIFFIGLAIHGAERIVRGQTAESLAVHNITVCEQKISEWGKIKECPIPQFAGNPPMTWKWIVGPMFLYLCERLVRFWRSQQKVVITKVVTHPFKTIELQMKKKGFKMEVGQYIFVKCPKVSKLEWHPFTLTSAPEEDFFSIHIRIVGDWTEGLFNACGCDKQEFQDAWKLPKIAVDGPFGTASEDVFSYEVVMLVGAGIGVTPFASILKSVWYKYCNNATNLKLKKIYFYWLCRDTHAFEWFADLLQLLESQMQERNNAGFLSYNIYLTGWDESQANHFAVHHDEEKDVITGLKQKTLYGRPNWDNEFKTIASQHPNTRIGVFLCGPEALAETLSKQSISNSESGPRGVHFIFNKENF
NADPH oxidase 5 (Homo sapiens), sequence (Q96PH1 whole entry, looked up): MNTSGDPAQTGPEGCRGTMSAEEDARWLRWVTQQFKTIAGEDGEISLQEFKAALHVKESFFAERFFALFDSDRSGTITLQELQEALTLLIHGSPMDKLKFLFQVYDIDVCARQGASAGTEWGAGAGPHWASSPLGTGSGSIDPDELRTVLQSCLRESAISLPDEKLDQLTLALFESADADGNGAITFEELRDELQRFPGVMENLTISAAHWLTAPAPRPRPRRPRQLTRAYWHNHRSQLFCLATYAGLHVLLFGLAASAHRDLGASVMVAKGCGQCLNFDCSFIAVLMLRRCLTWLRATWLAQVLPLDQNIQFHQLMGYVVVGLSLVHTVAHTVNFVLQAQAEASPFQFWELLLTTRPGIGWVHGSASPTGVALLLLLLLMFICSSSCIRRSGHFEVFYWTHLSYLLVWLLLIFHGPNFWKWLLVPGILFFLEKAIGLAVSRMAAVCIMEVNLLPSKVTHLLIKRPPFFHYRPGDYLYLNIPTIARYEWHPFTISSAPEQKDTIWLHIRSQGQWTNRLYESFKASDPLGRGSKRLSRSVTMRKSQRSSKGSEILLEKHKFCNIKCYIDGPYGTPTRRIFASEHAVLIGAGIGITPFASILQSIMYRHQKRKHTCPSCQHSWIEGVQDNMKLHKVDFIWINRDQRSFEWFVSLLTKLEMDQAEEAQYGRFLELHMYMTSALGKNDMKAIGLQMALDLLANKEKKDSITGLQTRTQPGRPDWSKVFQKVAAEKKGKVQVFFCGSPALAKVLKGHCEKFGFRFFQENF
NADPH oxidase 4 (Homo sapiens), sequence (Q9NPH5 whole entry, looked up): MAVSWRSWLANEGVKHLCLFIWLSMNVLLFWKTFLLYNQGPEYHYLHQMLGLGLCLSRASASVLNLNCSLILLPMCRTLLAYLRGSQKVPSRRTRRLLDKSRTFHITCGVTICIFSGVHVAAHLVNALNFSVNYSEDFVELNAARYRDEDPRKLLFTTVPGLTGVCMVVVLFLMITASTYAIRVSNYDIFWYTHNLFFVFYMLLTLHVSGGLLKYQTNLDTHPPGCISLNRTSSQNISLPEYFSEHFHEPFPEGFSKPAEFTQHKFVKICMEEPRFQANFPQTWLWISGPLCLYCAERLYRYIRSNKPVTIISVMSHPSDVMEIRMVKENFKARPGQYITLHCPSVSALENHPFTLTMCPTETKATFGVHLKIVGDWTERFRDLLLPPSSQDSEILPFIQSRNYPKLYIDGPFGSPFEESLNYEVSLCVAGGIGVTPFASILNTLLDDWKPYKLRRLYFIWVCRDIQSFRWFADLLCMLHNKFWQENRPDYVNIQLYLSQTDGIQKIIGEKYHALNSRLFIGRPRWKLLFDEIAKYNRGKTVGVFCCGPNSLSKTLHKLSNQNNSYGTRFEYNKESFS

| Compound | z-score [1] | composite z-score [2] | z-score [3] | z-score [4] | z-score [5] | z-score [6] | z-score [7] | z-score [8] | z-score [9] | z-score [10] | z-score [11] | z-score [12] | z-score [13] | z-score [14] | z-score [15] | z-score [16] | z-score [17] | z-score [18] | z-score [19] | z-score [20] |
| --- | --- | --- | --- | --- | --- | --- | --- | --- | --- | --- | --- | --- | --- | --- | --- | --- | --- | --- | --- | --- |
| COc1cc2c(cc1OC)CN(C(=O)[C@H]1[C@@H]3C(=O)O[C@@H](c4ccccc4)[C@@H](c4ccccc4)N3[C@@H](c3ccc(OCCO)cc3)[C@]13C(=O)Nc1ccc(C#CCCO)cc13)CC2 | 0.0836 (inactive) | 0.433 | 2.66 (inactive) | 1.8 (inactive) | 0.796 (inactive) | 0.802 (inactive) | 0.142 | 1.46 (inactive) | 0.798 (inactive) | 1.66 | 0.269 | -0.16 | -0.142 | -0.0509 | 0.77 | -1.21 | 0.764 (inactive) | -0.453 | -1.07 | 0.604 (inactive) |
| O=C1O[C@@H](c2ccccc2)[C@@H](c2ccccc2)N2[C@@H](c3ccccc3OCCO)[C@]3(C(=O)Nc4ccc(C#CCCO)cc43)[C@@H](C(=O)Nc3nc4ccccc4s3)[C@H]12 | 1.4 (inactive) | 0.13 | 2.06 (inactive) | 3.56 (inactive) | 1.59 (inactive) | 1.72 (inactive) | 0.206 | 1.3 (inactive) | 0.352 (inactive) | 1.23 | 1.02 | 0.0714 | 0.702 | -0.264 | -1.55 | -2.29 | 0.856 (inactive) | -1.13 | -1.33 | 0.2 (inactive) |
| COCCOC(=O)N1C(=O)[C@@]2(c3cc(C#CC4(O)CCCCCC4)ccc31)[C@H](C(=O)N1CCCCCCC1)[C@H]1C(=O)O[C@H](c3ccccc3)[C@H](c3ccccc3)N1[C@@H]2c1ccc(OCCO)cc1 | 1.08 (inactive) | 2.64 | 5.11 (inactive) | 2.64 (inactive) | 0.539 (inactive) | 1.27 (inactive) | -0.108 | 0.738 (inactive) | 0.507 (inactive) | 1.36 | 0.364 | 1.85 | 0.783 | -1.62 | -2.6 | -0.914 | -2.37 (inactive) | -0.693 | -0.756 | 1.08 (inactive) |
| COCCOC(=O)N1C(=O)[C@@]2(c3ccccc31)[C@H](C(=O)N1CCN(c3ncccn3)CC1)[C@H]1C(=O)O[C@H](c3ccccc3)[C@H](c3ccccc3)N1[C@@H]2c1ccc(OCCO)cc1 | 1.18 (inactive) | -0.244 | 16.4 (active) | 3.96 (inactive) | 0.779 (inactive) | 1.24 (inactive) | 0.242 | 0.351 (inactive) | 0.798 (inactive) | 0.55 | 1.16 | -0.069 | 1.39 | -0.198 | -0.156 | 1.38 | 0.865 (inactive) | -0.459 | -1.27 | 0.218 (inactive) |
| NCCCCCCNC(=O)[C@H]1C[C@H]2C(=O)N[C@@H](Cc3ccccc3)C(=O)N2[C@H]1c1ccc(O)cc1 | 1.42 (inactive) | -0.0094 | 4.21 (inactive) | -0.243 (inactive) | 0.731 (inactive) | -2.2 (inactive) | 0.316 | 1.81 (inactive) | 1.38 (inactive) | 2.31 | 0.0513 | 0.565 | -0.623 | 0.675 | 0.337 | -0.424 | 0.0433 (inactive) | -1 | -0.119 | 1.18 (inactive) |
| COC(=O)[C@H](Cc1ccccc1)N1CC(/C=C/C2CC2)=C[C@@H]1[C@@H](O)Cc1ccccc1 | 0.974 (inactive) | 0.0082 | 1.97 (inactive) | 0.189 (inactive) | -0.427 (inactive) | 0.401 (inactive) | 0.306 | -0.193 (inactive) | 0.058 (inactive) | 0.424 | 0.56 | -0.0766 | 0.942 | -3.21 | -3.07 | -0.0594 | 0.427 (inactive) | -1.04 | -2.45 | 0.73 (inactive) |
| O=C1O[C@@H](c2ccccc2)[C@@H](c2ccccc2)N2[C@@H](c3ccccc3OCCO)[C@]3(C(=O)Nc4ccc(C#CC5=CCCCC5)cc43)[C@@H](C(=O)NC[C@H](O)c3ccccc3)[C@H]12 | 2 (inactive) | 0.277 | 0.996 (inactive) | 0.526 (inactive) | -2.18 (inactive) | 0.0195 (inactive) | 0.581 | 1.74 (inactive) | 1.1 (inactive) | 2.55 | -1.37 | 1.68 | -3.07 | -3.25 | -4.07 | -2.4 | 2.81 (inactive) | -0.664 | -2 | -1.46 (inactive) |
| COCCOC(=O)N1C(=O)[C@@]2(c3ccccc31)[C@H](c1ccc(OCCO)cc1)N1[C@H](c3ccccc3)[C@H](c3ccccc3)OC(=O)[C@H]1[C@@H]2C(=O)Nc1nc2ccccc2s1 | 0.269 (inactive) | 0.071 | 4.55 (inactive) | 2.02 (inactive) | -0.214 (inactive) | 1.74 (inactive) | -0.381 | 1.13 (inactive) | 1.17 (inactive) | 1.28 | -1.38 | 0.73 | -1.18 | -1.15 | -1.57 | -3.4 | 0.576 (inactive) | -1.09 | -1.36 | 0.294 (inactive) |
